Measured values: the supplement of paper PMC8975748
Structures can show the parent of a compound that is named as a salt.

The molecules below were run on Saccharomyces cerevisiae BY4741 SeMeCo community (assay: z-score of subpopulation abundance vs DMSO median, subpopulation auxotrophic for HLU; higher = larger share of this subpopulation than in DMSO controls). Settings: 10 µM; 24 h; SM minimal medium; subpopulation (auxotrophy): HLU.
Experimental: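 Fluorescent four-plasmid SeMeCo (self-establishing metabolically cooperating S. cerevisiae BY4741 community; plasmids pH-mRuby2, pL-mWasabi, pU-eCFP, pM-TagRFP657) was grown 24 h in minimal SM medium with each Selleck FDA-approved drug at 10 µM in 384-well plates. Cells were fixed and imaged by high-content confocal microscopy. For each auxotrophic subpopulation (and the prototroph), a z-score gives the deviation from the DMSO vehicle-control population median.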

Compound	z-score of subpopulation abundance
C=C(C)[C@H]1Cc2c(ccc3c2O[C@@H]2COc4cc(OC)c(OC)cc4[C@@H]2C3=O)O1 [Rotenone (Barbasco)]	1.77
Oc1cc(Cl)ccc1Oc1ccc(Cl)cc1Cl [Triclosan]	2.87
CC(C)N(CCC(C(N)=O)(c1ccccc1)c1ccccn1)C(C)C (centres undefined) [Disopyramide]	1.07
CNC1CC(N)C(O)C(OC2OC(CO)C(O)C3OC4(OC(C(N)CO)C(O)C(O)C4O)OC23)C1O (centres undefined) [Hygromycin B]	-0.44
CN(C)C(=O)Oc1ccc[n+](C)c1 [Pyridostigmine Bromide]	-0.68
CN(C)[C@@H]1C(=O)C(C(N)=O)=C(O)[C@@]2(O)C(=O)C3=C(O)c4c(O)cccc4[C@@](C)(O)[C@H]3C[C@@H]12 [Tetracycline HCl]	0.02
NCC(O)c1ccc(O)cc1 (racemic) [(+,-)-Octopamine HCl]	-0.28
C[C@H]1O[C@H](O[C@H]2[C@H](O)[C@@H](O)[C@@H](O)[C@H](O)[C@@H]2O)[C@@H](N)C[C@@H]1NC(=N)C(=O)O [Kasugamycin hydrochloride]	0.46
CC[C@@H](C(N)=O)N1CCCC1=O [Levetiracetam]	-0.28
C[CH2][Hg][S]c1ccccc1C(=O)[O-].[Na+] [Thimerosal]	15.9
CCN(C)C(=O)Oc1cccc([C@H](C)N(C)C)c1 [Rivastigmine]	-0.24
CC[C@@]1(O)C(=O)OCc2c1cc1n(c2=O)Cc2cc3ccccc3nc2-1 [Camptothecin]	-0.42
C[C@@H]1O[C@@H](O[C@H]2C[C@@H](O)[C@]3(CO)[C@H]4[C@H](O)C[C@]5(C)[C@@H](C6=CC(=O)OC6)CC[C@]5(O)[C@@H]4CC[C@]3(O)C2)[C@H](O)[C@H](O)[C@H]1O [Ouabain]	-1.06
CC(=O)O[C@H]1C[C@@H]2CC[C@@H]3[C@H](CC[C@@]4(C)[C@H]3C[C@H]([N+]3(C)CCCCC3)[C@@H]4OC(C)=O)[C@@]2(C)C[C@@H]1[N+]1(C)CCCCC1 [Pancuronium dibromide]	-0.5
COc1ccc2c3c([nH]c2c1)C(C)=NCC3 [Harmaline]	-4.09
N#Cc1nn(-c2c(Cl)cc(C(F)(F)F)cc2Cl)c(N)c1[S+]([O-])C(F)(F)F (centres undefined) [Fipronil]	-1
CC[C@H]1CN2CC[C@]3(C(=O)Nc4ccccc43)[C@@H]2C[C@@H]1/C(=C\OC)C(=O)OC [Rhynchophylline]	0.21

Compound	z-score of subpopulation abundance
COc1ccc2[nH]cc(CCN)c2c1 [5-Methoxytryptamine]	0.69
CCN(CC)CCOC(=O)C(O)(c1ccccc1)c1ccccc1 [Benactyzine hydrochloride]	0.38
CN1[C@@H]2C[C@@H](OC(=O)[C@H](CO)c3ccccc3)C[C@H]1[C@@H]1O[C@@H]12 [Scopolamine HBr]	-1.08
O=[N+]([O-])C(Br)(CO)CO [Bronopol]	0.49
CC(NC(C)(C)C)C(=O)c1cccc(Cl)c1 (centres undefined) [Amfebutamone (Bupropion) HCl]	-0.82
Cc1cc(C(C#N)c2ccc(Cl)cc2)c(Cl)cc1NC(=O)c1cc(I)cc(I)c1O (centres undefined) [Closantel]	0.79
CC[C@H]1[C@@H]2C[C@H]3[C@@H]4N(C)c5ccccc5[C@]45C[C@@H]([C@@H]2[C@H]5O)N3[C@@H]1O [Ajmaline]	-0.63
C=CN1CCCC1=O.II [Povidone iodine]	2.59
CN(C)C(=O)Oc1cccc([N+](C)(C)C)c1 [Neostigmine Bromide]	0.32
COc1ccc(C(CN(C)C)C2(O)CCCCC2)cc1 (centres undefined) [Venlafaxine HCl]	-0.14
CN1C(=O)COc2c(C(=O)NC3CN4CCC3CC4)cc(Cl)cc21 (centres undefined) [Azasetron HCl]	-0.64
CN1[C@@H]2CC[C@H]1C[C@@H](OC(=O)C(CO)c1ccccc1)C2 (some centres undefined) [Atropine sulfate monohydrate]	-0.61
CN1[C@@H]2CC[C@H]1C[C@@H](OC(=O)[C@H](CO)c1ccccc1)C2 [Hyoscyamine]	0.2
CC(C)=CCOc1c2occc2cc2ccc(=O)oc12 [Imperatorin]	0.14
O=C(O[C@H]1C[N+]2(CCCOc3ccccc3)CCC1CC2)C(O)(c1cccs1)c1cccs1 [Aclidinium Bromide]	-0.54
Nc1nc(N)nc(NC2CC2)n1 [Cyromazine]	0.88
C=C[C@H]1CN2CC[C@H]1C[C@H]2[C@H](O)c1ccnc2ccccc12 [Cinchonidine]	-0.48
